Reference: PubChem BioAssay (NCI)
Compounds without any hit were thinned out: in the full panel of roughly 79,000, 15% have a hit. The source made the active and inactive calls. Cut-off read from the data, not from the text of the source: active = growth inhibition above about 70%; inactive = the rest.

Experiments:
[1] = NCI Yeast Anticancer Drug Screen. Data for the rad52 strain (AID 147);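 note: 0% = growth of vehicle-treated control cultures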; settings: S. cerevisiae rad52 mutant growth inhibition, stronger effect = higher value
Summary of the method: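 Yeast strain carrying a DNA damage repair alteration was exposed to test compounds. Growth inhibition was measured relative to vehicle-treated controls.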

[2] = NCI Yeast Anticancer Drug Screen. Data for the wt1 strain (AID 149);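 note: 0% = growth of vehicle-treated wt1 cultures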; settings: S. cerevisiae wt1 strain (SPY 50644) growth inhibition, stronger effect = higher value
Summary of the method: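 wt1 yeast, compound-treated; % growth inhibition vs vehicle control.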

[3] = NCI Yeast Anticancer Drug Screen. Data for the mgt1 strain (AID 153); settings: S. cerevisiae mgt1 mutant growth inhibition, stronger effect = higher value
Summary of the method: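 Yeast mgt1 strain (DNA repair/cell-cycle alteration panel) exposed to compounds; growth inhibition measured relative to vehicle-treated controls.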

[4] = NCI Yeast Anticancer Drug Screen. Data for the rad50 strain (AID 155);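 note: 0% = growth of vehicle-only cultures of the same strain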; settings: S. cerevisiae rad50 strain growth inhibition, stronger effect = higher value
Summary of the method: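 Genetically altered yeast (DNA repair pathway); compound treatment; growth inhibition vs vehicle ctrl.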

[5] = NCI Yeast Anticancer Drug Screen. Data for the mec2-1 strain (AID 157); settings: S. cerevisiae mec2-1 strain, stronger effect = higher value
Summary of the method: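 mec2-1 yeast strain, carrying an alteration in DNA damage repair or cell cycle control, was exposed to compounds; growth inhibition was measured relative to vehicle-treated controls.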

[6] = NCI Yeast Anticancer Drug Screen. Data for the rad14 strain (AID 159);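 note: 0% = growth of vehicle-treated control cultures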; settings: S. cerevisiae rad14 strain growth inhibition, stronger effect = higher value
Summary of the method: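 Test compounds were applied to a repair-deficient yeast strain. Its growth was then compared with that of cultures given vehicle alone, and inhibition was expressed relative to those controls.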

[7] = NCI Yeast Anticancer Drug Screen. Data for the sgs1 mgt1 strain (AID 161);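 note: 0% = growth of cultures given vehicle only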; settings: S. cerevisiae sgs1 mgt1 strain, stronger effect = higher value
Summary of the method: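 Growth of a repair-deficient yeast mutant was monitored after compound treatment and expressed as inhibition relative to vehicle-treated cultures.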

[8] = NCI Yeast Anticancer Drug Screen. Data for the CLN2oe strain (AID 163);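 note: 0% = growth of vehicle-only control cultures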; settings: S. cerevisiae CLN2oe strain, stronger effect = higher value
Summary of the method: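 Yeast cells carrying a defined cell-cycle control alteration were exposed to test compounds. Growth inhibition was scored against vehicle-treated control cultures.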

[9] = NCI Yeast Anticancer Drug Screen. Data for the cln2 rad14 strain (AID 165);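 note: 0% = growth equal to vehicle treated cultures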; settings: S. cerevisiae cln2 rad14 strain, stronger effect = higher value
Summary of the method: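 Yeast carrying cln2 and rad14 alterations (cell cycle control and DNA damage repair) were exposed to compounds. Growth inhibition was measured against vehicle-treated controls.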

[10] = NCI Yeast Anticancer Drug Screen. Data for the bub3 strain (AID 167); settings: S. cerevisiae bub3 mutant strain, stronger effect = higher value
Summary of the method: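 Yeast carrying a defined mutation is treated with each compound, and growth is compared with that of vehicle-exposed cells to give inhibition.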

[11] = NCI Yeast Anticancer Drug Screen. Data for the wt2 strain (AID 169);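 note: 0% = growth of vehicle-treated yeast cultures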; settings: S. cerevisiae wt2 strain growth inhibition, stronger effect = higher value
Summary of the method: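 Yeast cells were exposed to test compounds, and growth inhibition was measured relative to vehicle-treated controls.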

[12] = NCI Yeast Anticancer Drug Screen. Data for the mlh1 strain (AID 171);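 note: 0% = growth of vehicle-treated control cultures of the same strain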; settings: S. cerevisiae mlh1 strain growth inhibition, stronger effect = higher value
Summary of the method: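 Yeast carrying a defined genetic alteration in DNA damage repair or cell cycle control were exposed to test compounds. Growth inhibition was measured relative to vehicle-treated controls.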

[13] = NCI Yeast Anticancer Drug Screen. Data for the sgs1 strain (AID 173);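 note: 0% = growth of vehicle-only control cultures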; settings: S. cerevisiae sgs1 mutant, stronger effect = higher value
Summary of the method: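 Yeast mutant strains carrying defined defects in DNA damage repair or cell cycle control were exposed to test compounds. Growth inhibition was scored against vehicle-treated controls.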

[14] = NCI Yeast Anticancer Drug Screen. Data for the mlh1 rad18 strain (AID 175); settings: S. cerevisiae mlh1 rad18 strain growth inhibition, stronger effect = higher value
Summary of the method: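 Growth inhibition of the yeast strain was measured after compound exposure and expressed relative to vehicle-treated controls. The strain carries defined defects in DNA damage repair.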

[15] = NCI Yeast Anticancer Drug Screen. Data for the rad18 strain (AID 177); settings: S. cerevisiae rad18 mutant growth inhibition, stronger effect = higher value
Summary of the method: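 Yeast carrying a defined DNA damage repair alteration were exposed to compounds. Growth inhibition was expressed relative to vehicle-treated controls.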

[16] = NCI Yeast Anticancer Drug Screen. Data for the rad50EPP+ strain (AID 151);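 note: 0% = growth of vehicle-treated control cultures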; settings: S. cerevisiae rad50 mutant strain, stronger effect = higher value
Summary of the method: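 Yeast strain carrying rad50 alteration (rad50EPP+) exposed to compounds; growth inhibition measured relative to vehicle-treated controls.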

[17] = at 5.0 µM (retest, dose inferred, filed as 0.5)
[18] = at 50.0 µM (retest, dose inferred, filed as 5.0)

Measured: growth inhibition

O=[N+]([O-])c1cc(CCl)ccc1CCl
active: [1]; at 33.0 µM 95% | [1]; at 100.0 µM 97% | [2]; at 33.0 µM 93% | [2]; at 100.0 µM 97% | [3]; at 33.0 µM 90% | [3]; at 100.0 µM 97% | [4]; at 11.0 µM 84% | [4]; at 33.0 µM 97% | [4]; [18] 98% | [4]; at 50.0 µM 99.1% | [4]; at 100.0 µM 97% | [5]; at 33.0 µM 93% | [5]; [18] 97% | [5]; at 50.0 µM 98.9% | [5]; at 100.0 µM 98% | [6]; at 33.0 µM 95% | [6]; at 100.0 µM 97% | [7]; [18] 98% | [7]; at 50.0 µM 98.5% | [8]; at 33.0 µM 94% | [8]; at 100.0 µM 97% | [9]; [18] 97% | [9]; at 50.0 µM 98.3% | [10]; at 33.0 µM 92% | [10]; [18] 97% | [10]; at 50.0 µM 99.4% | [10]; at 100.0 µM 97% | [11]; at 33.0 µM 96% | [11]; at 100.0 µM 99% | [12]; at 33.0 µM 95% | [12]; at 100.0 µM 98% | [13]; at 11.0 µM 79% | [13]; at 33.0 µM 96% | [13]; at 100.0 µM 98% | [14]; [18] 99% | [14]; at 50.0 µM 99% | [15]; at 11.0 µM 94% | [15]; at 33.0 µM 98% | [15]; at 100.0 µM 97%
inactive: [1]; at 1.2 µM 6% | [1]; at 3.7 µM 11% | [1]; at 11.0 µM 69% | [2]; at 1.2 µM 2% | [2]; at 3.7 µM 8% | [2]; at 11.0 µM 30% | [3]; at 1.2 µM 4% | [3]; at 3.7 µM 2% | [3]; at 11.0 µM 25% | [4]; at 1.2 µM 7% | [4]; at 3.7 µM 20% | [4]; [17] -3% | [5]; at 1.2 µM 3% | [5]; at 3.7 µM 6% | [5]; [17] -7% | [5]; at 11.0 µM 37% | [6]; at 1.2 µM 8% | [6]; at 3.7 µM 13% | [6]; at 11.0 µM 38% | [7]; [17] 4% | [8]; at 1.2 µM 10% | [8]; at 3.7 µM 15% | [8]; at 11.0 µM 48% | [9]; [17] 57% | [10]; at 1.2 µM -18% | [10]; at 3.7 µM 2% | [10]; [17] -17% | [10]; at 11.0 µM 46% | [11]; at 1.2 µM 3% | [11]; at 3.7 µM 15% | [11]; at 11.0 µM 54% | [12]; at 1.2 µM 4% | [12]; at 3.7 µM 13% | [12]; at 11.0 µM 58% | [13]; at 1.2 µM 11% | [13]; at 3.7 µM 28% | [14]; [17] 38% | [15]; at 1.2 µM 32% | [15]; at 3.7 µM 66%

N#CC(C(=O)Nc1ccccc1)C1=C(Cl)C(=O)c2ccccc2C1=O (stereo not drawn)
inactive: [1]; at 1.2 µM 7% | [1]; at 3.7 µM 57% | [16]; at 1.2 µM 13% | [16]; at 3.7 µM 43% | [3]; at 1.2 µM 23% | [3]; at 3.7 µM 6% | [4]; at 1.2 µM 4% | [4]; at 3.7 µM 38% | [4]; [17] 9% | [5]; at 1.2 µM -8%
active: [1]; at 11.0 µM 98% | [1]; at 33.0 µM 98% | [1]; at 100.0 µM 97% | [16]; at 11.0 µM 97% | [16]; at 33.0 µM 97% | [16]; at 100.0 µM 96% | [3]; at 11.0 µM 98% | [3]; at 33.0 µM 97% | [3]; at 100.0 µM 97% | [4]; at 11.0 µM 97% | [4]; at 33.0 µM 97% | [4]; [18] 98% | [4]; at 50.0 µM 91.8% | [4]; at 100.0 µM 96% | [5]; at 3.7 µM 73% | [5]; [17] 73% | [5]; at 11.0 µM 98% | [5]; at 33.0 µM 97% | [5]; [18] 99% | [5]; at 50.0 µM 93%
